Experimental data: PubChem BioAssay (NCI)
Compounds without any hit were thinned out: in the full panel of roughly 79,000, 15% have a hit. Calls of active or inactive are those of the source. Cut-off read from the data, not from the text of the source: active = growth inhibition above about 70%; inactive = the rest.

How the values were obtained:
[1] = NCI Yeast Anticancer Drug Screen. Data for the rad50 strain (AID 155);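 note: 0% = growth of vehicle-only cultures of the same strain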; details: S. cerevisiae rad50 strain growth inhibition; at 50.0 µM; hits give high values
Summary of the method: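 Readout: growth inhibition relative to vehicle-treated cultures. Compound exposure was carried out in a genetically defined yeast strain deficient in DNA damage repair.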

[2] = NCI Yeast Anticancer Drug Screen. Data for the mec2-1 strain (AID 157); details: S. cerevisiae mec2-1 strain, at 50.0 µM, hits give high values
Summary of the method: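 mec2-1 yeast strain, carrying an alteration in DNA damage repair or cell cycle control, was exposed to compounds; growth inhibition was measured relative to vehicle-treated controls.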

[3] = NCI Yeast Anticancer Drug Screen. Data for the sgs1 mgt1 strain (AID 161);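 note: 0% = growth of cultures given vehicle only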; details: S. cerevisiae sgs1 mgt1 strain, at 50.0 µM, hits give high values
Summary of the method: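 Yeast cells carrying a defined DNA-repair defect were exposed to test compounds. Growth inhibition was measured relative to vehicle-treated controls.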

[4] = NCI Yeast Anticancer Drug Screen. Data for the cln2 rad14 strain (AID 165);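 note: 0% = growth equal to vehicle treated cultures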; details: S. cerevisiae cln2 rad14 strain, at 50.0 µM, hits give high values
Summary of the method: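 Yeast carrying cln2 and rad14 alterations (cell cycle control and DNA damage repair) were exposed to compounds. Growth inhibition was measured against vehicle-treated controls.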

[5] = NCI Yeast Anticancer Drug Screen. Data for the bub3 strain (AID 167); details: S. cerevisiae bub3 mutant strain, at 50.0 µM, hits give high values
Summary of the method: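 Readout: yeast growth inhibition, expressed relative to vehicle-only wells. The test organism is a mutant strain from a panel with lesions in DNA repair or checkpoint genes.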

[6] = NCI Yeast Anticancer Drug Screen. Data for the mlh1 rad18 strain (AID 175); details: S. cerevisiae mlh1 rad18 strain growth inhibition; at 50.0 µM; hits give high values
Summary of the method: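 Growth inhibition of the yeast strain was measured after compound exposure and expressed relative to vehicle-treated controls. The strain carries defined defects in DNA damage repair.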

Measured: growth inhibition

OCC(O)C(O)C(O)c1nn(-c2ccccc2)c2nc3ccc(Cl)cc3nc12 (stereo unspecified)
inactive: [1] -0.8% | [2] 9% | [3] 6.05% | [4] -3.8% | [5] 9.25% | [6] 5.3%

CCOC(=O)C(=O)c1c[nH]c2ccccc12
inactive: [1] -3.35% | [2] 2.45% | [3] -2.5% | [4] -12.1% | [5] 6.4% | [6] 10%

Cc1cc(Br)c[nH]c1=O
inactive: [1] -4.75% | [2] -7.7% | [3] -3.65% | [4] -20.2% | [5] -29.1% | [6] 5.05%

CCN(CC)C(=O)Cn1c2c(c3ccccc31)CCCC2
inactive: [1] 33.4% | [2] -30.4% | [3] 2.2% | [4] 1.15% | [5] -2.6% | [6] -11.9%

c1cnc2c3ccncc3c3nc(-c4ccncc4)[nH]c3c2c1
inactive: [1] -10.2% | [2] -12.8% | [3] -11.3% | [4] -34.8% | [5] -17.3% | [6] -17.2%

C[Si](C)(C)O/C=C1/CCOC1=O
inactive: [1] 46.9% | [2] 45.7% | [3] -13.9% | [4] -6.5% | [5] -39.8% | [6] -45%

O=C1OCC2=C1C(c1ccc3c(c1)OCO3)c1cc3c(cc1O2)OCO3 (stereo unspecified)
inactive: [1] -6.8% | [2] -10.9% | [3] -39.2% | [4] 5.4% | [5] -8.6% | [6] -16.6%

Cc1cccc2c1Oc1ccccc1C2NC(=O)OCCCl (stereo unspecified)
inactive: [1] 1.8% | [2] 13.1% | [3] 8.7% | [4] -37% | [5] 0.85% | [6] 12.8%

O=[N+]([O-])c1ccc(Sc2c3ccccc3nc3ccccc23)cn1
inactive: [1] 21.1% | [2] 27.4% | [3] -12.5% | [4] 7.65% | [5] -14.8% | [6] -18.4%

O=C1OC(=O)C2=C1CCCC2
inactive: [1] 8.05% | [2] -18.9% | [3] 18.8% | [4] -1.15% | [5] -18% | [6] 6.7%

CCNC(=O)N(Cc1ccccc1)Cc1ccccc1
inactive: [1] 7.55% | [2] 8.65% | [3] 6.05% | [4] 13.3% | [5] 23.5% | [6] -20.6%

C=CCOCC(COC(=O)CCCCCCCCCCCCCCCCC)OCC=C (stereo unspecified)
inactive: [1] -8.85% | [2] -2.85% | [3] -0.25% | [4] 18.9% | [5] -16.8% | [6] 6.5%

CC1CCCN(C(=O)/C=C/c2ccccc2)C1 (stereo unspecified)
inactive: [1] 9.25% | [2] -19.2% | [3] -6.45% | [4] -45.8% | [5] 6.3% | [6] -3.8%

O=c1[nH]cc(N=Cc2ccccc2O)c(=O)[nH]1.[Cl][Pt]
inactive: [1] 24.9% | [2] 9.05% | [3] 39% | [4] 3.35% | [5] 3.2% | [6] 0.4%

COc1ccc(C(c2ccccc2)c2ccc(OC)cc2)cc1
inactive: [1] -7.95% | [2] -13% | [3] -12.9% | [4] -124% | [5] 37.7% | [6] 4.45%

CSc1nc(SC)c2c(C(N)=S)[nH]nc2n1
inactive: [1] 23.3% | [2] 20.9% | [3] 47% | [4] 19.7% | [5] 18.6% | [6] 23.6%

Nc1ccc(Br)c(N)c1
inactive: [1] -0.95% | [2] -3.65% | [3] -5.35% | [4] -16.9% | [5] -21.6% | [6] -24.9%

Cc1cc(Cl)ncc1[N+](=O)[O-]
inactive: [1] -12.2% | [2] 14.3% | [3] 7.55% | [4] -15.9% | [5] -9.65% | [6] 5.75%

O=C1N=NC(=O)N1c1ccccc1
inactive: [1] -6.75% | [2] 4.3% | [3] 1% | [4] -22.2% | [5] -0.05% | [6] 2.35%

O=C(Cc1ccccc1)NS(=O)(=O)c1ccccc1
inactive: [1] 5.15% | [2] -5.8% | [3] -12.3% | [4] 9.15% | [5] -3.95% | [6] 4.2%

CC(C)CCCC(C)C1CCC2C3CC=C4CC(OP(=O)(O)OC5CCC6(C)C(=CCC7C6CCC6(C)C(C(C)CCCC(C)C)CCC76)C5)CCC4(C)C3CCC12C (stereo unspecified)
inactive: [1] -7.55% | [2] -23.8% | [3] -3.65% | [4] 7.8% | [5] -7.6% | [6] -5.5%

COc1ccc2nc(N/N=C/C(C)=N/Nc3cc(C)c4cc(OC)ccc4n3)cc(C)c2c1
inactive: [1] -3% | [2] 4.8% | [3] -2% | [4] 3.4% | [5] 0.15% | [6] -23.2%

COc1nc(NC2OC(CO)C(O)C(O)C2O)c(Br)c(=O)n1C (stereo unspecified)
inactive: [1] 4.4% | [2] -1.15% | [3] -3.6% | [4] -4.1% | [5] 0.75% | [6] 23%

O=C(O)CSc1nc2c(Cl)c(Cl)c(Cl)cc2[nH]1
inactive: [1] -11.7% | [2] -14.1% | [3] 2% | [4] 1.6% | [5] 13.2% | [6] -9.9%

N#CCCC(=O)c1ccccc1
inactive: [1] -1.5% | [2] -19.1% | [3] -1.15% | [4] -2.65% | [5] 5.15% | [6] 16.9%

O=C(O)C1C2C=CC(O2)C1C(=O)Nc1ccccc1 (stereo unspecified)
inactive: [1] 13.7% | [2] 3.5% | [3] 7.5% | [4] -1.9% | [5] -19.4% | [6] 8.3%

COc1ccc(OC)c2c(Cl)ccnc12
inactive: [1] 17.1% | [2] 15.1% | [3] 15.6% | [4] 20.8% | [5] 11.1% | [6] 24.5%

COC(=O)/C(=C/c1ccc(OC)cc1)C(C(=O)O)=C1CCCCC1
inactive: [1] 20.2% | [2] 9.95% | [3] 7.35% | [4] 9.75% | [5] 2.25% | [6] -8.9%

Oc1ccccc1C1SC(c2ccccc2O)SC(c2ccccc2O)S1 (stereo unspecified)
active: [1] 96.9% | [2] 96% | [3] 95.7% | [4] 93.1% | [5] 97% | [6] 95.8%

CCOC(CN(C)C(=S)Nc1cccc2ccccc12)OCC
inactive: [1] -27.1% | [2] -30.1% | [3] -2.2% | [4] -6.45% | [5] -6.9% | [6] -13.2%

CCCCOC(=O)C(N)Cc1ccccc1 (stereo unspecified)
inactive: [1] -20.4% | [2] -2.3% | [3] -5.65% | [4] -44.5% | [5] 23.6% | [6] -22.2%

CCC(C)C1(C)OC1C(=O)OC (stereo unspecified)
inactive: [1] -2.7% | [2] -31.6% | [3] -42.4% | [4] 22.1% | [5] -41% | [6] 4.55%

CN(C)C(=S)/N=C(\N)N(C)C
inactive: [1] 4.2% | [2] -8.55% | [3] -3.8% | [4] -0.45% | [5] 1.7% | [6] 15.6%

CCCCCCCCCCOc1ccc(OCCCCCCCCC)cc1
inactive: [1] 15.5% | [2] -15.8% | [3] 12.9% | [4] -45% | [5] -2.3% | [6] -11.9%

Cn1c(N2CCCC2)c(C=O)c(=O)n(C)c1=O
inactive: [1] 4.5% | [2] 1.45% | [3] 8.6% | [4] 21.3% | [5] -10.9% | [6] -15.1%

Cc1ccc2c(c1)SC(c1cc3c(cc1Br)OCO3)S2 (stereo unspecified)
inactive: [1] -10.7% | [2] -22.1% | [3] 4.65% | [4] 34.9% | [5] 32.5% | [6] -18.4%

N#CCCOCC(OCCC#N)C(OCCC#N)C(OCCC#N)C(COCCC#N)OCCC#N (stereo unspecified)
inactive: [1] -9.85% | [2] -14.6% | [3] -13.2% | [4] 6.15% | [5] 6.8% | [6] -13.2%

COC(=O)C1(C(=O)OC)OC(c2ccc(OC)cc2)[C@H]2C(=O)N(C)C(=O)[C@H]21 (stereo partly specified)
inactive: [1] 2.75% | [2] -6% | [3] 3.1% | [4] -8.7% | [5] 10.2% | [6] 15.3%

O=C(Cl)C(c1ccccc1)N1C(=O)c2ccccc2C1=O (stereo unspecified)
inactive: [1] 7.15% | [2] 2.15% | [3] 0% | [4] -38.5% | [5] -4% | [6] 0.95%

CCOC(=O)c1nc2ccc(C(F)(F)F)cc2nc1NCc1ccc(OC)c(OC)c1
inactive: [1] 5.7% | [2] 6.65% | [3] -28% | [4] -13.1% | [5] -23.5% | [6] -24.8%

O=C1/C(=C/c2ccccc2)CCCC/C1=C\c1ccccc1
inactive: [1] 27.9% | [2] 31% | [3] 40.5% | [4] -1.9% | [5] 9.75% | [6] 15.9%
